The values that follow come from PubChem BioAssay (NCI).

The subject of this assay is HL-60(TB) leukemia. As to the kind of experiment: NCI-60 one-dose screen, 48 h (100 = growth as untreated, 0 = no growth, -100 = all killed). As to conditions: 10 µM unless noted.

“And” between values parts separate entries of the source, which are not always exact repeats. Equal entries are not always repeated. The panel holds about 83,000 compounds, 20% with a hit somewhere; the sample as a whole holds those more often.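 Assay: single dose, 48 h. Readout: percent growth (0 = no net growth; negative = cell death). Active: <10.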 The source made the active and inactive calls.

For `c1cnc2c(-c3nc4ccc5[nH]ncc5c4c4c3CCCC4)c[nH]c2c1`, the growth is 41.5% (inactive). As to `S=C(S)NCCc1c[nH]c2ccccc12`, the growth is 91.4% (inactive). Turning to `O=C(NC(=O)c1ccc(F)c(Cl)c1)NC1CC1`, the growth was 88.3% (inactive) and 89% (inactive).

On to `COc1cc(NC2CCC(=O)N2c2ccc(Cl)cc2Cl)cc(OC)c1OC` (centres undefined), for which the growth was -3.13% (active). `CN(c1cc2ncc(=O)[nH]c2cc1NC(N)=NCc1ccc(Cl)cc1)C1CCCCC1`: the growth was 52.9% (inactive). With `Cn1cc([C@@H]2Nc3ccc4[nH]ncc4c3[C@H]3[C@H]4CCC(C4)[C@H]32)c(C(F)(F)F)n1`, the growth is 7.12% (active). As to `COc1ccc(-c2ncnc3c2ncn3C/C=C/CCl)cc1`, the growth was 65% (inactive) and 79.4% (inactive). Turning to `CCCCNC(=O)Oc1ccc(/C(=C(\C)c2ccc(Cl)cc2)c2ccc(OCCN(CC)CC)cc2)cc1`, the growth is 69.8% (inactive). Turning to `O=C(C[n+]1cccc2cc(Cl)ccc21)c1ccc2c(c1)CCCC2`, the growth is -28.3% (active). For `O=C1Nc2ccccc2/C1=C/c1cn(C(=O)c2c(Cl)cccc2Cl)c2ccccc12`, the growth was 72.1% (inactive). `COc1cc(-c2nc(/C=C3/C(=O)Nc4ccccc43)c3ccccn23)cc(OC)c1OC`: the growth is 89.6% (inactive). Turning to `CC(C)=NNc1ccccn1`, the growth was 34.6% (inactive).

For `CCCCCCC(O)(c1ccc(F)cc1)C(CN1CCOCC1)c1ccccc1` (centres undefined), the growth was 30.8% (inactive). Consider `CC(=O)Oc1cc(C(=O)O)cc(OC(C)=O)c1OC(C)=O`, for which the growth was 108% (inactive) and 88.2% (inactive).

Consider `Fc1c[c-]c(-c2ccccn2)c(F)c1.Fc1c[c-]c(-c2ccccn2)c(F)c1.[Cl][Pt+].[Cl][Pt+].c1ccc([PH+](C[PH+](c2ccccc2)c2ccccc2)c2ccccc2)cc1`, for which the growth was 6.62% (active). As for `COC(=O)C(=C\c1ccc2c(c1)OCO2)/C(=C/c1ccc2c(c1)OCO2)C(=O)OC`, the growth is 112% (inactive).

As for `COc1ccc2c(c1)nnn1c3ncccc3c(N=O)c21`, the growth was -39.8% (active). `ClCc1ccc(-c2ccc(Cn3cnc4nc(Cl)nc(Cl)c43)cc2)cc1`: the growth is -78.9% (active). As for `N/C(=N\C(N)=N\c1nc2ccccc2s1)c1cccc(Br)c1`, the growth was 95.4% (inactive). Turning to `N=C(N)c1ccc(-c2ccc(-c3ccccc3)o2)nc1`, the growth is 54.1% (inactive). Turning to `CCN1C(=O)N(CC)C2C1NN=c1s/c(=C\c3cccnc3)c(=O)n12` (centres undefined), the growth was -27.5% (active). On to `Cc1ccc(C2C3CC4CCCCC4N3[C@@]3(C(=O)Nc4cc(Cl)ccc43)C2C(=O)c2nc3ccccc3[nH]2)cc1` (some centres undefined), for which the growth is 1.4% (active). Take `Brc1ccc(-n2cc(-c3nn[nH]n3)c(-c3cccs3)n2)cc1`: the growth is 104% (inactive). `Cc1[nH]c2ccc(F)cc2c1CCNC(=O)C1CCN(C(=O)c2ccccc2)C1` (centres undefined): the growth is 107% [25 µM] (inactive). As to `CCN1c2ccccc2C(Cl)(c2ccc(N(C)C)cc2)c2ccccc21`, the growth is 14% (inactive). Turning to `CCNc1nc(-c2ccc(Cl)c(OC)c2)c(-c2ccnc(NCCCNS(=O)(=O)c3ccc(Cl)cc3)n2)s1`, the growth is 34.9% (inactive). Consider `CCCC(=O)NC(c1ccc2c(c1)OCO2)c1ccc2cccnc2c1O` (centres undefined), for which the growth is -47.7% (active). Take `COc1ccc(COC(C)=O)cc1`: the growth was 112% (inactive). `CCOC(=O)c1cc(-c2cccnc2)nc2c(Cl)cc(Cl)cc12`: the growth is 108% (inactive). On to `C#Cc1ccc(NC(=O)c2ccc(/C=C/C(=O)c3nccn3C)cc2)cc1`, for which the growth is -27.2% (active). Turning to `OC1CC2c3ccccc3C1c1ccccc12` (centres undefined), the growth was 109% (inactive). For the compound `Cc1ccc([C@@H]2C[C@H](O)Cc3ccccc3N2)s1`, the growth was 121% (inactive). The result for `CCN(CC)C(=S)SC(SC(=S)N(CC)CC)C(=O)c1nnn(-c2ccc([N+](=O)[O-])cc2)c1C` reads 82.4% (inactive); that for `CN(C)Cc1ccc(NC(=O)c2cncc(C#Cc3cnc(N)c4ncccc34)c2)cc1F`, 83.7% (inactive); that for `O=C(Nc1ccc(Oc2ccc(NC(=O)Nc3ccc([N+](=O)[O-])cc3)cc2)cc1)Nc1ccc([N+](=O)[O-])cc1`, -32.6% (active).

Take `CN1CCCC1c1cccnc1` (centres undefined): the growth is 105% (inactive). In the case of `CNC(=O)c1cc(Oc2ccc3nc(NC(C)=O)sc3c2)ccn1`, the growth is 98.9% (inactive).

With `COc1cc2c(cc1-c1c(C)noc1C)ncc1nc(C3CCOCC3)n([C@@H](C)COC(F)F)c12`, the growth was 24.7% (inactive). For `O=[N+]([O-])c1ccc(N/N=C\c2cc(Br)ccc2O)nc1`, the growth is 11.7% (inactive) and -8.74% (active).
